The results in this text go back to the OligoGym collection.
Further: reference of the scale not given here.

For the first assay, the target named is RBMY1E. Description: pooled miR-30 sensor sort-seq; sequence = guide strand. The conditions noted are these: shRNA.
TTGAGCTACCACATGCTTCACG: the sensor-assay potency score (higher = more potent) is -0.607.
The same measure, in the same setting: to TTTCTCGGGAACTTCGACGATT belongs -0.472; to AACTTGAGCTACCACATGCTTC, -1.03.

The target in a further assay is RBP1. The description is as above. The conditions noted are these: shRNA.
As for TTCTCGTTGACCAACATCTTCC, the sensor-assay potency score (higher = more potent) was -0.467.
On the same count and under the same terms, for AAGTCCATGATGTAGTTCCTAA the value was -0.968; for TTGTCATGCACTTGCGGTCATC, -1.49; for TTGACCAACATCTTCCAGTACC, -0.856.
On the same count and under the same terms, to ACTGTTGTCATGCACTTGCGGT belongs -1.01; to TTCCACTCTCATCTCTAGGTGC, -0.438.
In turn, TTCCTAAAAGTGCTCAGCGTGC displayed a sensor-assay potency score (higher = more potent) of -1.04.
Same read-out and setting: for ATTCTCGTTGACCAACATCTTC the value was -0.954; for TTGCTTGCAGACCACACCTTCC, -0.849; for TTCTGCACACACTGGAGCTTGT, -0.8.
Still for that read-out and setting: for TCGTTGACCAACATCTTCCAGT the value was -0.239.
The same measure, in the same setting: for TACTCCTCGAAATTCTCGTTGA the value was -0.0394.

The next assay addresses RCSD1. The assay is described as above. The conditions noted are these: shRNA.
TATCTCTTCTAGTCCAGTGTTT registered a sensor-assay potency score (higher = more potent) of -0.522.
Same read-out and setting: to TAGAACATTAAAAAGGAACTTT belongs 0.0564; to TTGTTGTTGAACCAAGTCCATC, -1.65; to TTTGATACAATTTAGGGTCTTC, 0.305.
Turning to TTGAAAAGTTGTCTCTAGGGTT, the sensor-assay potency score (higher = more potent) is -0.0262.
The same measure, in the same setting: to TACAACTGTTGCTGCTACCTGC belongs 0.0449.
Same read-out and setting: for TTGAGAACCGTAAACACTTTAG the value was -0.662.
On the same count and under the same terms, to TAACTGATATTTGAGAACCGTA belongs -1.05; to TAGCCTTTTCCATCTCTGCTTC, -0.0691; to TTCCTTAGCACCGTTCTGCTGA, 0.0396.
Sequence TTAAAAAGGAACTTTACCCAAG displayed a sensor-assay potency score (higher = more potent) of -0.456.
Same read-out and setting: for TTTGAGAACCGTAAACACTTTA the value was -0.421.

For another assay, the target named is RDH5. The assay is described as above. The conditions noted are these: shRNA.
For the sequence AAAATGAGCTACATCCCGCCTC, the sensor-assay potency score (higher = more potent) was -0.19.
Still for that read-out and setting: for ATCAGTGATATCCAACAGGGTG the value was -0.912.
Same read-out and setting: to TCAGTGATATCCAACAGGGTGG belongs -0.32; to TTTCTCCAGACTCTCCAGGTTG, -1.05.
For ATGAGCTACATCCCGCCTCAGG, the sensor-assay potency score (higher = more potent) is -1.65.
The same measure, in the same setting: for TGTGTTCACATTCAGCACCCGC the value was -1.07.
Same read-out and setting: for TTAACGTGCATCTCCACCCACT the value was -0.757.
On the same count and under the same terms, for TGCATTTTCAGGTACTTGGTGA the value was 0.187; for TCGGAAGCCTCTCTGGTCCAGC, -1.15.
With TTTCAGGTACTTGGTGAGGAAG, the sensor-assay potency score (higher = more potent) is -1.78.
On the same count and under the same terms, to TTCCTTAACGTGCATCTCCACC belongs -0.947; to TAGGTCCGGGTCACAGATCAGG, -1.62.
